# PLK1 PBD inh: inhibitors of human PLK1 polo-box domain binding; P53350; Plk1 PBD binding of FITC phosphopeptide, fluorescence polarization; Potency, µM, without a hit: max response, negative = inhibition, most hits filed as inhibitors; 360,000 tested, 2.8% active; AID 720504; further: series mostly up to about 57 µM; on the % scale 0 is the no-effect control and ±100 the full control effect; nearly all actives have a fitted effect of over 65% in size
# G9a block: inhibitors of human histone lysine methyltransferase G9a; G9a H3K9 monomethylation, AlphaScreen, 2 h; Potency, µM (top dose mostly 102 µM), inactives show top-dose activity, negative = inhibition, usual class: inhibitors; 350,000 tested, 8.8% active; AID 504332; further: on the % scale 0 is the no-effect control and ±100 the full control effect; nearly all actives have a fitted effect of over 75% in size
#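 Step 1: enzyme (final 20 nM) with compound, 15 min RT. Step 2: substrate peptide 500 nM and SAM 20 uM, 2 h RT. Step 3: anti-H3K9me1 antibody and AlphaScreen beads, 10 min, then plate read.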
# VDR inhibitor: vitamin D3 receptor (human) inhibition; P11473; 400,000 tested, 0.93% active; VDR-SRC2-3 peptide fluorescence polarization, 2 h; Potency, µM, for inactives: max response, negative = inhibition, usual class: inhibitors; further: on the % scale 0 is the no-effect control and ±100 the full control effect
#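 Measured by FP: displacement of SRC2-3 coactivator peptide from VDR by library compounds, following a two-hour ambient incubation.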
# HP1b binding inh: blocks HP1-beta chromodomain binding to methylated histone tails | AlphaScreen HP1-beta / biotin-H3K9me3 peptide binding | P83916 | 390,000 tested, 0.56% active | Potency, µM (top dose mostly 114 µM), inactives show at the top dose activity change, negative = inhibition, actives largely listed as inhibitors; further: nearly all actives have a fitted effect of over 70% in size
#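 AlphaScreen: HP1-beta (50 nM) preformed 30 min with biotin-H3(1-18)K9me3 peptide (50 nM) in PBS pH 7.4, 0.01% Tween-20. Compound added for 30 min at RT, then streptavidin donor/nickel chelate acceptor beads (10 ug/mL) for 30 min.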
# BAZ2B block: BAZ2B (human) inhibition. AID 504333. AlphaScreen BAZ2B-H3K14Ac peptide displacement. Potency, µM (series often up to 114 µM), for the others: at the top dose activity change, negative = inhibition, usual class: inhibitors. Q9UIF8. 360,000 tested, 4.4% active; further: on the % scale 0 is the no-effect control and ±100 the full control effect; nearly all actives have a fitted effect of over 60% in size
#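 Inhibition is scored as reduced AlphaScreen emission. The BAZ2B/b-H3(5-23)K14Ac complex (50 nM each) in PBS pH 7.4, 0.01% Tween-20 meets compound (up to 110 uM) for 30 min at RT before bead addition.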
# JMJD2A Tudor: blocks the human JMJD2A Tudor domain. O75164. AlphaScreen JMJD2A-Tudor / H3K4me3 peptide binding. Potency, µM (series often up to 114 µM), for the others: top-dose activity change, negative = inhibition, most hits filed as inhibitors. 390,000 tested, 4.4% active; further: on the % scale 0 is the no-effect control and ±100 the full control effect; nearly all actives have a fitted effect of over 50% in size
# * = called active by the depositor; ? = inconclusive; / = no result given; ! = a repeat was not active; [ ] = another dose, or the depositor's remark. An excerpt weighted towards active compounds, which were near 11% of everything screened. The call rests on the fitted dose curve; in most records, active means well fitted curve in the direction sought with a large enough effect; inconclusive means small, poorly fitted or top-dose-only effect, or another doubt; inactive means no such curve, though single readings can be large; an effect the other way counts as inactive or inconclusive. Potency means the concentration at half of the fitted maximal effect.
SMILES,PLK1 PBD inh,G9a block,VDR inhibitor,HP1b binding inh,BAZ2B block,JMJD2A Tudor
O=C(Nc1ccc(N2CCOCC2)cc1)c1cc2c(s1)CCCC2,-7%,40µM*,-16%,0%,40µM*,?
CC(=O)C1=C(O)C(=O)N(c2ccc(Br)cc2)C1c1ccc(Br)cc1 (stereo unspecified),-14%,50µM*,?,13%,?,-11%
CC(C)Oc1cccc(NC(=O)C2(C)CCCN2C(=O)C(C)C)c1 (stereo unspecified),2%,/,/,/,/,/
CN1CCN(C2=C(Cl)C(=O)C(c3cnc(N4CCCCC4)s3)=C(Cl)C2=O)CC1,3.8µM*,9%[59 µM],50µM*,?,13%,4.5µM*
CC(C)C1N=C2c3ccccc3N=C(SCC(=O)NCc3ccccc3Cl)N2C1=O (stereo unspecified),/,6%[59 µM],-4%,11%,-16%,-2%
COc1ccccc1NC(=O)COc1ccc(C(F)(F)F)cc1[N+](=O)[O-],27µM*,/,-11%,-11%,/,-22%[11.4 µM]
CC(C)CC(=O)Nc1ccccc1Oc1ccccc1,-1%,38%[59 µM],-21%,50%,7%,7%
COCCCN1CC23C=CC(O2)C(C(=O)O)C3C1=O (stereo unspecified),27µM*,?,?,?,1%,?
S=C(NCc1cccnc1)c1ccccc1,-1%,-5%,11%,8%,-18%,-10%
N=C1/C(=C\c2ccc(-c3cc(Cl)cc(Cl)c3)o2)C(=O)N=C2SC=C(c3ccccc3)N12,-7%,-8%,12%,12%,-1%,-19%
Cc1ccc(N2CCN(Cc3nnc(-c4ccccc4F)o3)CC2)c(C)c1,/,5%[59 µM],-1%,31%,-4%,-2%
Cc1ccccc1NC(=O)c1ccc([N+](=O)[O-])o1,-10%,?,12%,-2%,-9%,-16%
CC1(C)CC(Cc2nc(=S)[nH][nH]2)C(=O)O1 (stereo unspecified),4%,1.8µM*,2%,24%,?,50µM*
Cc1oc2c(cc(NS(=O)(=O)c3ccc(C(C)C)cc3)c3ccccc32)c1C(=O)O,19µM*,50µM*!,-3%,-14%,50µM*!,?
O=S(=O)(c1ccccc1)N1CCC(N2CCN(c3ccccc3)CC2)CC1,/,-6%[59 µM],/,/,6%,/
Cc1ccc(CSCCC(=O)N2CCN(c3ccc(F)cc3)CC2)cc1,/,?,-9%,-18%,-32%,?
O=[N+]([O-])c1cc(C(F)(F)F)cc([N+](=O)[O-])c1NCCCN1CCOCC1,-13%,-46%,1%,-6%,-36%,-31%
O=C(NNc1ccccc1)c1ccccc1,-5%,/,?,41%,/,-2%
C=CCn1c(Cc2cccs2)nnc1SCC(=O)c1ccc(F)cc1,-25%,40µM*,?,55%,7%,56µM*
Cc1cn(CCC(=O)Nc2ccc(N3CCOCC3)cc2)c2ccccc12,-15%,45µM*,-6%,-10%,?,?
COc1cccc(CNCc2ccc(SC)cc2)c1OC,1%,22µM*,-5%,?,?,13µM*
CC1=C(C#N)C(c2cccnc2)C2=C(N1)c1ccccc1C2=O (stereo unspecified),-12%,35µM*,-4%,12%,-35%,-9%
Cc1c(C(=O)N2CCN(c3ccc(F)cc3)CC2)sc2nc3n(c(=O)c12)CCC3,21µM*,10%,-14%,12%,-39%,?
CCC(Cc1ccccc1)NC(=O)c1ccc2nc(N3CCC(C)CC3)sc2c1 (stereo unspecified),/,-4%[59 µM],7%,36%,-33%,0%
Fc1cccc(Cc2c(-c3ccccc3)nc3c4ccccc4ccn23)c1,-10%,/,/,/,/,/

# Assay outcomes deposited in PubChem by National Center for Advancing Translational Sciences (NCATS).
